Rows were chosen to be rich in hits. Some 3.5% of all compounds tested hit in one or more screens of this group.
Rv3671c protease – inhibits the M. tuberculosis serine protease Rv3671c | P9WHR9 | inhibition, % at 5.96 µM | 320,000 compounds, 0.048% hits | AID 2606; in the data active means inhibition above about 38%;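 further: extracellular domain of Rv3671c used as enzyme; 0% = enzyme with DMSO and 100% = no enzyme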
FBA Mtb inh – Mtb fructose-bisphosphate aldolase inhibition | P9WQA3 | inhibition, % at 1 µM | 360,000 compounds, 2.3% hits | purified M. tuberculosis FBA, fluorescence read-out;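 further: 0% = vehicle and 100% = reference inhibitor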
GDH-TPI counter-1 – GDH-TPI coupled enzyme inhibition counter-screen | GDH-TPI coupled enzyme counterscreen, NADH absorbance | inhibition, % at 4.8 µM | 360,000 compounds, 1.2% hits; in the data active means inhibition above about 30%;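 further: 0% = DMSO wells and 100% = wells lacking the enzyme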
Mtb UGM inh – blocks M. tuberculosis UGM enzyme; P9WIQ1; purified UGM, fluorescence polarization probe displacement; inhibition, % at 10 µM; 320,000 compounds, 0.06% hits; in the data active means inhibition above about 10%, passing the limit was not always enough
Target sequence (P9WIQ1 whole entry, looked up): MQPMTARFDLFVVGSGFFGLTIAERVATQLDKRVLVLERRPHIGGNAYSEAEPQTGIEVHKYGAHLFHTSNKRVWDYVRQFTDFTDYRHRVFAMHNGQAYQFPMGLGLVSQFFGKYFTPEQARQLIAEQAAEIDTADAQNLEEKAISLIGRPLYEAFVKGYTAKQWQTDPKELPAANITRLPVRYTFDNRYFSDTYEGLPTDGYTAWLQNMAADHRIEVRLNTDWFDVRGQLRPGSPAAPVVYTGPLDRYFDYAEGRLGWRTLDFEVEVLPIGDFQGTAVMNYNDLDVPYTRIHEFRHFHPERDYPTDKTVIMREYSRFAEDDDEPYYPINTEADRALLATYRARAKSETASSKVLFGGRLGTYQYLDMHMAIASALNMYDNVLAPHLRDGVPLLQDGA
FadD28 binding – blocks FadD28 binding to the bisubstrate probe; fluorescence polarization; inhibition, % at 12.5 µM; 360,000 compounds, 0.22% hits; AID 588549; in the data active means inhibition above about 8.5%, passing the limit was not always enough
Mtb hypoxia inh – Mtb hypoxia fluorescent reporter inhibition. M. tuberculosis hypoxia-regulated fluorescent reporter, fluorescence. fluorescence inhibition, % (concentration not given with the values). 300,000 compounds, 0.1% hits. AID 1159583; in the data active means fluorescence inhibition mostly above about 23%, no sharp cut-off; inactive means mostly below about 17%
Mtb FBA confirm – confirmation of M. tuberculosis fructose-bisphosphate aldolase inhibitors; shares compounds with FBA Mtb inh; purified M. tuberculosis FBA, fluorescence read-out; inhibition, % at 1 µM; 5,600 compounds, 78% hits;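 further: 0% = vehicle wells and 100% = reference inhibitor wells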
GDH-TPI counter-2 – counter-screen for M. tuberculosis FBA inhibitors: GDH-TPI coupled enzyme inhibition; shares compounds with FBA Mtb inh; GDH-TPI coupled enzyme counterscreen, fluorescence; inhibition, % at 1 µM; 5,600 compounds, 81% hits; AID 652141; in the data active means inhibition above about 10%
GDH-TPI dose – GDH-TPI dose response counter-screen for Mtb FBA; shares compounds with FBA Mtb inh; GDH-TPI coupled enzyme assay, fluorescence, artifact counterscreen; IC50, µM; 170 compounds, 79% hits; call rule not given here
* hit, by the source's call; . = no result shown; + = active, no number. Unless noted, no stated cut-off is given here; in the data, active means inhibition above about 27%; inactive means the rest.

SMILES | Rv3671c protease | FBA Mtb inh | GDH-TPI counter-1 | Mtb UGM inh | FadD28 binding | Mtb hypoxia inh | Mtb FBA confirm | GDH-TPI counter-2 | others
CC1CCCC(C)N1NC(=S)Nc1ccc(OC(F)F)cc1 (centres undefined) | 7 | 55* | 8 | -2 | -4 | 1 | 60* | 53*
COc1ccc(C=NNC(=O)c2ccccc2OC)cc1COc1ccc(C)cc1 | . | . | . | . | . | -8 | . | .
Cc1ccc2nc(-c3ccc(O)cc3)c(Nc3ccc4c(c3)OCCO4)n2c1 | 4 | 36* | 2 | -2 | -6 | 1 | + | 162*
CCOc1ccc(NC(=O)C(=O)NCCCn2ccnc2)cc1 | -2 | 44* | 3 | 0 | -1 | -9 | 197* | 164*
Cc1cc(OCC(=O)N2CCC(C(=O)O)CC2)c2c3c(c(=O)oc2c1)CCC3 | -11 | 98* | 16 | 3 | -2 | . | 166* | 133*
Cn1nc(C(F)(F)F)c(C=NOC(=O)c2ccccc2Cl)c1SCc1ccc(Cl)cc1 | . | . | . | . | . | 9 | . | .
CC(CC(=O)NC1CCCCC1)=NNC(=O)c1ccccn1 | . | . | . | . | . | 6 | . | .
Cc1c(OC(C)C(=O)NCc2cccnc2)ccc2c3c(c(=O)oc12)CCCC3 (centres undefined) | 1 | 61* | 7 | -2 | -5 | . | + | +
O=C(O)C=CC(=O)c1ccc2c(c1)CCc1ccccc1-2 | . | . | . | . | . | 9 | . | .
CCOC(=O)/C(C#N)=C1/C=C(C)NC(c2ccccc2O)=N1 | 10 | 6 | 23 | 0 | 0 | 14 | . | .
COCCC(=O)N1CCCC(C(=O)c2ccc3c4c(cccc24)CC3)C1 (centres undefined) | -6 | 8 | 4 | -2 | -1 | 2 | . | .
CC(=O)Nc1ccc(C(=O)Nc2ccc(S(=O)(=O)Nc3nccc(C)n3)cc2)cc1 | -1 | -2 | 3 | 0 | -1 | 15 | . | .
CC(=NNC(=O)COc1ccc(C)cc1[N+](=O)[O-])c1cccs1 | . | . | . | . | . | -5 | . | .
CCn1c(SCc2ccccc2Cl)nc2nc3c(cc2c1=O)CCCC3 | . | 28* | 3 | . | -3 | 4 | 85* | 61*
Cn1c(=O)c2cc(NC(=S)NCc3ccccc3F)ccc2n1Cc1cccc(C(F)(F)F)c1 | . | 21 | 6 | . | -2 | . | . | .
Cc1cc(OCC(=O)N2CCOCC2)cc2oc(=O)c3ccccc3c12 | -3 | 54* | 13 | 0 | -1 | . | 70* | 45*
COC(=O)C1=C(c2cc3ccccc3s2)CC2CCC1N2C(=O)NCC1CC1 (centres undefined) | . | . | . | . | . | 8 | . | .
COc1cc(C=Nc2oc(-c3ccccc3)cc2C#N)ccc1O | . | . | . | . | . | -4 | . | .
Cc1cccc(CNC(=O)c2ccc3c(c2)N(C)CCS3)c1 | 0 | 56* | 7 | -1 | -1 | 4 | 34* | 38*
CC(=O)c1cc2c(ccc3ccccc32)oc1=O | . | 50* | 11 | 0 | -3 | 17 | 73* | 60*
CCc1cc(=O)oc2cc(C)cc(OC(C)C(=O)NCCCn3ccnc3)c12 (centres undefined) | -2 | 54* | -9 | -1 | -4 | 12 | 5 | -7
CCOC(=O)C1CCc2c(ccc3ccccc23)N1CCC#N (centres undefined) | . | 56* | -1 | . | 0 | . | 2 | -4
Cc1ccc(NC(=O)/C(=C\c2ccc([N+](=O)[O-])cc2)NC(=O)c2ccccc2)cc1 | -28 | -4 | 20 | -1 | 0 | . | . | .
Cc1ccccc1NC(=O)c1ccc2c(c1)N(C)CCS2 | -2 | 4 | 20 | 0 | 1 | 1 | . | .
C=C(Cl)COc1ccc2c(CCCC)cc(=O)oc2c1 | 2 | 24 | 2 | -2 | -2 | . | . | .
SMILES | Rv3671c protease | FBA Mtb inh | GDH-TPI counter-1 | Mtb UGM inh | FadD28 binding | Mtb hypoxia inh | Mtb FBA confirm | GDH-TPI counter-2 | others
COC(=O)c1ccc2c(c1)C(C)(C)C(/C=C/c1ccc(OC)c(OC)c1OC)=[N+]2C | -465 | 47* | 5 | -4 | -2 | . | 78* | 57*
CCOC(=O)C(C)Sc1nc(-c2cccs2)ccc1C#N (centres undefined) | -6 | 41* | 21 | -1 | -8 | -9 | 2 | 4
CCOC(=O)/C(C#N)=C/c1c(N2CCN(Cc3ccc4c(c3)OCO4)CC2)nc2c(C)cccn2c1=O | -4 | -2 | 7 | -1 | -1 | 11 | . | .
Cn1cccc1/C=N/NC(=O)Cc1ccccc1 | -2 | -2 | 24 | 0 | -4 | . | . | .
Cc1c(C)c2ccc(OCC(=O)NC3CCN(Cc4ccccc4)CC3)c(C)c2oc1=O | 0 | 38* | 7 | 0 | -2 | 2 | 60* | 48*
Cc1cc(C[n+]2ccccc2)c2nsnc2c1 | 2 | 31* | 11 | -1 | -2 | 2 | 97* | 72*
Cc1ccccc1C(=O)Nc1ccc(S(=O)(=O)Nc2onc(C)c2C)cc1 | -8 | 5 | 2 | 2 | -1 | 8 | . | .
CC(C)Cn1nc(NC(=O)C2CCCO2)c2cc3ccccc3nc21 (centres undefined) | 4 | 10 | -2 | 3 | -5 | . | . | .
COc1cc(C=NNC(=O)Cc2csc(C)n2)ccc1OCC(C)C | . | . | . | . | . | -3 | . | .
COc1ccc(/C=N/NC(=O)c2ccc(NC(C)=O)cc2)cc1COc1ccc(F)cc1F | -44 | 30* | 15 | -1 | -1 | . | 75* | 59*
Cc1nc2ccccn2c1-c1nnco1 | -2 | 36* | 3 | -2 | 0 | . | 5 | -4
COc1cccc(-c2nn(C)c3sc(C(=O)NCc4ccccn4)cc23)c1 | -14 | 80* | 20 | 0 | -2 | . | 0 | -2
CC(C)COC(=O)C(C)Nc1n[nH]c(=S)[nH]c1=O (centres undefined) | 5 | 53* | 11 | 0 | -3 | 3 | 4 | -3
O=C(NCc1ccco1)c1ccccc1 | 4 | 2 | 3 | -3 | -1 | 16 | . | .
O=c1c2ccccc2sc2ccc(NCCCN3CCOCC3)cc12 | 1 | 7 | 2 | -1 | 1 | 10 | . | .
COc1ccc(OCCSCc2nnc(NC(=O)Nc3ccc(Cl)cc3)s2)cc1 | -7 | 29* | -1 | 3 | -3 | 14 | 10 | -5
O=C(O)c1cccc(Nc2nc(-c3cc4ccccc4oc3=O)cs2)c1 | . | 28* | 20 | 1 | 0 | 15 | 84* | 72*
O=C(N=Nc1c(O)[nH]c2ccc(F)cc12)C1COc2ccccc2O1 (centres undefined) | 5 | 38* | 14 | -1 | -2 | 7 | 131* | 104*
